Measured values reported in PMC11062922 (Nature Chemical Biology, 2023).
Where two headings read alike, the source gives them in different places.

Assays:
[1] = tested on: NUAK1; details: read-out: apparent Kd, n = 1
[2] = tested on: PAK4; details: read-out: apparent Kd, n = 1

Lestaurtinib
potency estimated from few doses ([1]; compound concentrations:100 nM and 1000 nM (sheet 'Lestaurtinib' of Supplementary Table 1),run:Lestaurtinib_02496_R2,Plate:MR013): 81.1 nM
potency estimated from few doses ([1]; compound concentrations:100 nM and 1000 nM (sheet 'Lestaurtinib' of Supplementary Table 1),run:Lestaurtinib_02566_R2,Plate:MR014): 73 nM
potency estimated from few doses ([1]; compound concentrations:100 nM and 1000 nM (sheet 'Lestaurtinib' of Supplementary Table 1),run:Lestaurtinib_02566_R3,Plate:MR014): 85.3 nM
potency estimated from few doses ([1]; compound concentrations:100 nM and 1000 nM (sheet 'Lestaurtinib' of Supplementary Table 1),run:Lestaurtinib_02572_R2,Plate:MR015): 17.9 nM
potency estimated from few doses ([1]; compound concentrations:100 nM and 1000 nM (sheet 'Lestaurtinib' of Supplementary Table 1),run:Lestaurtinib_02572_R3,Plate:MR015): 42.5 nM
potency estimated from few doses ([1]; compound concentrations:100 nM and 1000 nM (sheet 'Lestaurtinib' of Supplementary Table 1),run:Lestaurtinib_02577_R2,Plate:MR016): 113 nM
potency estimated from few doses ([1]; compound concentrations:100 nM and 1000 nM (sheet 'Lestaurtinib' of Supplementary Table 1),run:Lestaurtinib_02577_R3,Plate:MR016): 73.6 nM
potency estimated from few doses ([1]; compound concentrations:100 nM and 1000 nM (sheet 'Lestaurtinib' of Supplementary Table 1),run:Lestaurtinib_02584_R1,Plate:MR017): 89.4 nM
potency estimated from few doses ([1]; compound concentrations:100 nM and 1000 nM (sheet 'Lestaurtinib' of Supplementary Table 1),run:Lestaurtinib_02584_R2,Plate:MR017): 66.9 nM
potency estimated from few doses ([1]; compound concentrations:100 nM and 1000 nM (sheet 'Lestaurtinib' of Supplementary Table 1),run:Lestaurtinib_02584_R3,Plate:MR017): 134 nM
potency estimated from few doses ([1]; compound concentrations:100 nM and 1000 nM (sheet 'Lestaurtinib' of Supplementary Table 1),run:Lestaurtinib_02601_R1,Plate:MR018): 142 nM
potency estimated from few doses ([1]; compound concentrations:100 nM and 1000 nM (sheet 'Lestaurtinib' of Supplementary Table 1),run:Lestaurtinib_02606_R1,Plate:MR019): 39.7 nM
potency estimated from few doses ([1]; compound concentrations:100 nM and 1000 nM (sheet 'Lestaurtinib' of Supplementary Table 1),run:Lestaurtinib_02606_R2,Plate:MR019): 58 nM
potency estimated from few doses ([1]; compound concentrations:100 nM and 1000 nM (sheet 'Lestaurtinib' of Supplementary Table 1),run:Lestaurtinib_02606_R3,Plate:MR019): 92 nM
potency estimated from few doses ([1]; compound concentrations:100 nM and 1000 nM (sheet 'Lestaurtinib' of Supplementary Table 1),run:Lestaurtinib_02624_R2,Plate:MR020): 82.2 nM
potency estimated from few doses ([1]; compound concentrations:100 nM and 1000 nM (sheet 'Lestaurtinib' of Supplementary Table 1),run:Lestaurtinib_02624_R3,Plate:MR020): 96.7 nM
potency estimated from few doses ([1]; compound concentrations:100 nM and 1000 nM (sheet 'Lestaurtinib' of Supplementary Table 1),run:Lestaurtinib_02724_R1,Plate:MR021): 59.7 nM
potency estimated from few doses ([1]; compound concentrations:100 nM and 1000 nM (sheet 'Lestaurtinib' of Supplementary Table 1),run:Lestaurtinib_02741_R1,Plate:MR023): 165 nM
potency estimated from few doses ([1]; compound concentrations:100 nM and 1000 nM (sheet 'Lestaurtinib' of Supplementary Table 1),run:Lestaurtinib_02741_R3,Plate:MR023): 43.7 nM
potency estimated from few doses ([1]; compound concentrations:100 nM and 1000 nM (sheet 'Lestaurtinib' of Supplementary Table 1),run:Lestaurtinib_02748_R1,Plate:MR024): 52.3 nM
potency estimated from few doses ([1]; compound concentrations:100 nM and 1000 nM (sheet 'Lestaurtinib' of Supplementary Table 1),run:Lestaurtinib_02748_R2,Plate:MR024): 40.2 nM
potency estimated from few doses ([1]; compound concentrations:100 nM and 1000 nM (sheet 'Lestaurtinib' of Supplementary Table 1),run:Lestaurtinib_02752_R1,Plate:MR025): 56.1 nM
potency estimated from few doses ([1]; compound concentrations:100 nM and 1000 nM (sheet 'Lestaurtinib' of Supplementary Table 1),run:Lestaurtinib_02752_R3,Plate:MR025): 64.1 nM
potency estimated from few doses ([1]; compound concentrations:100 nM and 1000 nM (sheet 'Lestaurtinib' of Supplementary Table 1),run:Lestaurtinib_02765_R1,Plate:MR026): 74.4 nM
potency estimated from few doses ([1]; compound concentrations:100 nM and 1000 nM (sheet 'Lestaurtinib' of Supplementary Table 1),run:Lestaurtinib_02765_R3,Plate:MR026): 64.4 nM
potency estimated from few doses ([1]; compound concentrations:100 nM and 1000 nM (sheet 'Lestaurtinib' of Supplementary Table 1),run:Lestaurtinib_02766_R1,Plate:MR027): 97.5 nM
potency estimated from few doses ([1]; compound concentrations:100 nM and 1000 nM (sheet 'Lestaurtinib' of Supplementary Table 1),run:Lestaurtinib_02766_R3,Plate:MR027): 92.8 nM
potency estimated from few doses ([1]; compound concentrations:100 nM and 1000 nM (sheet 'Lestaurtinib' of Supplementary Table 1),run:Lestaurtinib_02768_R2,Plate:MR028): 41.7 nM
potency estimated from few doses ([1]; compound concentrations:100 nM and 1000 nM (sheet 'Lestaurtinib' of Supplementary Table 1),run:Lestaurtinib_02768_R3,Plate:MR028): 48.7 nM
potency estimated from few doses ([1]; compound concentrations:100 nM and 1000 nM (sheet 'Lestaurtinib' of Supplementary Table 1),run:Lestaurtinib_02795_R1,Plate:MR022): 62.8 nM
potency estimated from few doses ([1]; compound concentrations:100 nM and 1000 nM (sheet 'Lestaurtinib' of Supplementary Table 1),run:Lestaurtinib_02795_R2,Plate:MR022): 38.6 nM
potency estimated from few doses ([1]; compound concentrations:100 nM and 1000 nM (sheet 'Lestaurtinib' of Supplementary Table 1),run:Lestaurtinib_02795_R3,Plate:MR022): 165 nM
potency estimated from few doses ([1]; compound concentrations:100 nM and 1000 nM (sheet 'Lestaurtinib' of Supplementary Table 1),run:Lestaurtinib_02802_R1,Plate:MR029): 72.2 nM
potency estimated from few doses ([1]; compound concentrations:100 nM and 1000 nM (sheet 'Lestaurtinib' of Supplementary Table 1),run:Lestaurtinib_02802_R3,Plate:MR029): 44.9 nM
potency estimated from few doses ([1]; compound concentrations:100 nM and 1000 nM (sheet 'Lestaurtinib' of Supplementary Table 1),run:Lestaurtinib_02896_R1,Plate:MR030): 52.5 nM
potency estimated from few doses ([1]; compound concentrations:100 nM and 1000 nM (sheet 'Lestaurtinib' of Supplementary Table 1),run:Lestaurtinib_02896_R3,Plate:MR030): 55.1 nM
potency estimated from few doses ([1]; compound concentrations:100 nM and 1000 nM (sheet 'Lestaurtinib' of Supplementary Table 1),run:Lestaurtinib_03172_R2,Plate:MR031): 66.5 nM
potency estimated from few doses ([1]; compound concentrations:100 nM and 1000 nM (sheet 'Lestaurtinib' of Supplementary Table 1),run:Lestaurtinib_03172_R3,Plate:MR031): 62.7 nM
potency estimated from few doses ([1]; compound concentrations:100 nM and 1000 nM (sheet 'Lestaurtinib' of Supplementary Table 1),run:Lestaurtinib_03252_R1,Plate:MR032): 51.7 nM
potency estimated from few doses ([2]; compound concentrations:100 nM and 1000 nM (sheet 'Lestaurtinib' of Supplementary Table 1),run:Lestaurtinib_02339_R1,Plate:MR001): 32.7 nM
potency estimated from few doses ([2]; compound concentrations:100 nM and 1000 nM (sheet 'Lestaurtinib' of Supplementary Table 1),run:Lestaurtinib_02339_R2,Plate:MR001): 36.1 nM
potency estimated from few doses ([2]; compound concentrations:100 nM and 1000 nM (sheet 'Lestaurtinib' of Supplementary Table 1),run:Lestaurtinib_02364_R1,Plate:MR002): 32 nM
